Screening results from PubChem BioAssay.
An excerpt weighted towards active compounds, which were near 2.7% of everything screened.
Tau fibril FP = qHTS for Inhibitors of Tau Fibril Formation, Fluorescence Polarization; Microtubule-associated protein tau (Homo sapiens), P10636; K18 P301L tau heparin fibrillization, Alexa594 FP, 6 h; Potency, µM (doses to about 57.7 µM), inactives show at the highest dose activity, negative = inhibition, most hits filed as inhibitors; 0.39% of 280,000 active; AID 1468, 2008; also: potency is read from the fitted curve at half-maximal effect; nearly all actives have a fitted effect of over 55% in size
Target sequence (P10636 561-689 P618L limits assumed): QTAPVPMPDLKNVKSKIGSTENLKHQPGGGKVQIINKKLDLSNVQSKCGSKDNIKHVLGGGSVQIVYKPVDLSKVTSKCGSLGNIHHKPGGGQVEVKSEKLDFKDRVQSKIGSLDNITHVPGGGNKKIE
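Steps: dispense K18 P301L tau (15 uM plus 0.24 uM Alexa 594 tracer, final) in pH 7 sodium acetate; add compound; add heparin (20 uM final); incubate 6 hr, 37 C; add ThT (30 uM final); after 1 hr ambient, read FP.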
Tau fluor cs = Counterscreen qHTS for Inhibitors of Tau Fibril Formation, Fluorescence Polarization. tau K18 P301L Alexa594 fluorescence, heparin fibrillization. Potency, µM (highest dose often 57.7 µM), for the others: at the highest dose activity change, negative = decrease. 0.93% of 280,000 active; also: potency is read from the fitted curve at half-maximal effect; nearly all actives have a fitted effect of over 55% in size
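Human tau K18 P301L (15 uM unlabeled, 0.24 uM Alexa 594-labeled) in 100 mM sodium acetate pH 7 with 20 uM heparin, 6 hr at 37 C. ThT 30 uM added, 1 hr ambient; Alexa 594 FP and total fluorescence read at 555/632 nm.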
FBPA coupling cs = qHTS Assay for Inhibitors of Fructose-1,6-bisphosphate Aldolase from Giardia Lamblia: Coupling assay counterscreen | coupling enzyme system counterscreen, AmpLite Red fluorescence | activity change, negative = inhibition, % at 58.2 µM, hits read low | 0.67% of 290,000 active | AID 2472, 2010; in the data active = activity change below about -30%
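Compounds tested against the coupling enzymes alone at 57.5 uM final; readout was AmpLite Red fluorescence (525/598 nm) after 20 min at RT.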
Tau fibril ThT = qHTS for Inhibitors of Tau Fibril Formation, Thioflavin T Binding. Potency, µM (top dose mostly 57.4 µM), without a hit: at the highest dose activity, negative = inhibition, usual class: inhibitors. recombinant tau K18 P301L (four-repeat tau fragment), heparin-induced fibrillization, ThT fluorescence. 2.1% of 270,000 active; also: potency is read from the fitted curve at half-maximal effect; nearly all actives have a fitted effect of over 55% in size
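K18 P301L tau (15 uM + 0.24 uM Alexa 594-tagged), heparin 20 uM, NaOAc pH 7, 6 h 37 C; ThT 30 uM, 1 h RT, ex 450/em 510 nm.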
Active calls of the source: *; ? = inconclusive; · = no result given; [ ] = remark or other dose. Unless noted, calls follow the shape of the dose curve; as a rule, active = well fitted curve in the direction sought with a large enough effect; inconclusive = small, poorly fitted or top-dose-only effect, or another doubt; inactive = no such curve, though single readings can be large; an effect the other way counts as inactive or inconclusive. % is scaled to controls: 0 for no effect and ±100 for the full control effect.

SMILES	Tau fibril FP	Tau fluor cs	FBPA coupling cs	Tau fibril ThT
Cc1ccc(N=C2NC(=O)/C(=C/c3cccn3C)S2)cc1	3%	?	2	6.3µM*
C/C(=N\NC(=O)c1cccc(N/N=C(\C)c2ccc([N+](=O)[O-])cc2)c1)c1ccc([N+](=O)[O-])cc1	7%	?	0	0.5µM*
Cc1cc(-c2nn(-c3ccccc3F)cc2CN2CCCC(O)C2)c(C)s1 (stereo not drawn)	6%	-11%	-1	-8%
CC(=O)Nc1ccc2c(c1)C(C)(C)C(C)N2C (stereo not drawn)	?	28µM*[fluorescent]	0	?
CSc1cccc(NC(=O)N2CCN(c3cc(-c4noc(C)n4)ccc3C)CC2)c1	?	-25%	·	8%
O=C(Nc1nc(-c2ccccc2)cs1)c1cccs1	-9%	-17%	-5	-3%
Cc1n[nH]c(C)c1N=Nc1ccc(Br)cc1	-13%	-30%	1	11µM*
CC(=O)Nc1nc2cc3c(cc2s1)OCO3	8%	5%	0	-5%
Oc1nc(Nc2ccccc2)sc1/C=C1\C=Nc2ccccc21	-14%	8.9µM*[quencher]	0	3.5µM*
Cc1ccc(Cn2c(C(=O)O)c(CNCc3cccs3)c3ccc(C)cc32)cc1	0%	-9%	·	-6%
CCOC(=O)N1CCN(S(=O)(=O)c2ccc([N+](=O)[O-])cc2)CC1	6%	0%	3	-1%
O=C1OC(Nc2cc(Br)cc3cccnc23)c2ccccc21 (stereo not drawn)	7%	-8%	-40*	-16%
COc1ccc(NC(=O)Cc2c(F)cccc2Cl)c(OC)c1	4%	-1%	-8	7%
Clc1cccc(-c2ccc(C=Nc3ccc(N4CCOCC4)cc3)o2)c1Cl	-24%	?	-16	13µM*
COc1cc(NC(=O)C2CCN(S(=O)(=O)c3c(C)noc3/C=C/c3c(C)cc(C)cc3C)CC2)cc(OC)c1	?	-9%	·	17%
CC1=CC(C)(C)NC(=S)N1c1ccccc1C	-3%	-7%	-4	-6%
Cc1cc(=O)oc2cc(Oc3ccc([N+](=O)[O-])cc3[N+](=O)[O-])ccc12	0%	13µM*[quencher]	6	?
O=C(CSc1n[nH]c(=O)[nH]c1=O)N/N=C/c1ccccc1	2%	5%	2	6%
Cc1ccc(-n2c(SCC(=O)NCC3CCCO3)nnc2-c2ccoc2C)cc1 (stereo not drawn)	0%	-1%	2	0%
COc1ccc2nc(NC(=O)c3nc(SCc4ccc(F)cc4)ncc3Cl)sc2c1	-8%	-5%	·	2%
O=C(Nc1nc2c(F)cccc2s1)c1ccc(S(=O)(=O)N2CCOCC2)cc1	?	-11%	·	-5%
Cc1nnc(NC(=O)CSc2nccn2-c2ccc(Cl)cc2)s1	2%	3%	·	4%
Cn1ccnc1C(=O)c1ccc(NN)c([N+](=O)[O-])c1	-2%	?	0	22µM*
CCC1CN(C(=O)N2CCC(C(=O)N3CCN(c4cccc(C)c4C)CC3)CC2)c2ccccc2O1 (stereo not drawn)	7%	5µM*[quencher]	·	-18%
CN1N=C(C(C)(C)C)CC1=O	-2%	-5%	-32*	-13%
SMILES	Tau fibril FP	Tau fluor cs	FBPA coupling cs	Tau fibril ThT
CC1=C(SCCC#N)S/C(=C2\SC(C)=C(SCCC#N)S2)S1	?	?	-2	7.9µM*
CCCCn1c(NC(=O)c2ccccc2)c(C#N)c2nc3ccccc3nc21	-6%	-13%	-53*	-2%
CN=C1N[C@H](c2ccccc2)N(c2ccccc2)S1	32µM*	-16%	0	20µM*
Cc1[nH]c2ccccc2c1C(=O)CSC(=S)N1CCCCC1	40µM*	22µM*[quencher]	-15	?
C=CCOC(=O)C1=C(C)NC(SC)=C(C#N)C1c1cccs1 (stereo not drawn)	-6%	-27%	·	-9%
O=C(CSc1nc2cc3ccccc3cc2[nH]1)Nc1cccc(C(F)(F)F)c1	3.2µM*	?	·	-6%
Cc1cc(Nc2cccc(C(F)(F)F)c2)nc2ccc(NC(=O)c3cccnc3)cc12	?	8.9µM*[quencher]	·	-17%
O=C(COc1ccccc1Cl)N1CCN(c2ccc([N+](=O)[O-])c(N3CCOCC3)c2)CC1	-6%	?	1	13µM*
COc1c(O)cc2oc3cc(O)c(CC=C(C)C)c(O)c3c(=O)c2c1CC=C(C)C	2.8µM*	2.8µM*[quencher]	-5	?
CCOC(=O)CSc1nc2cc(OC)ccc2cc1C#N	10%	?	1	5µM*
O=C(O)c1ccc(/C=N\Nc2ccc(S(=O)(=O)N3CCOCC3)cc2[N+](=O)[O-])cc1	3%	-20%	18	?
Oc1cc(O)cc(/C=C/c2ccc(O)c(O)c2)c1	8%	11µM*[quencher]	-9	7.1µM*
CCC(=O)N(CC)C1=C(O)c2ccccc2C(=O)C1=O	?	?	-61*	16µM*
CCN(Cc1ccccc1)c1ccc(/C=N/NS(=O)(=O)c2ccc(C)c([N+](=O)[O-])c2)cc1	?	7.1µM*[quencher]	1	?
COc1ccc(N2CCN(CCNC(=O)Nc3ccc(Cl)cc3)CC2)cc1	16%	-21%	-2	-15%
Nc1c(C(=O)NCCN2CCOCC2)c2nc3ccccc3nc2n1-c1ccc2c(c1)OCO2	1%	-17%	-6	?
Cc1cc(Nc2cccc(Cl)c2)nc2ccc(NC(=O)Cc3c(F)cccc3Cl)cc12	-13%	7.9µM*[quencher]	·	?
O=[N+]([O-])c1cccc(NNS(=O)(=O)c2ccccc2F)c1	·	·	-30*	·
COc1ccc(-c2nc(SCC(=O)NC3CCCC3)c(-c3ccc(C)cc3)[nH]2)cc1OC	?	18µM*[quencher]	·	?
COc1ccccc1Cn1ccn(Cc2ccc(C)cc2)c(=O)c1=O	-5%	-22%	·	2%
COc1ccccc1CNc1ncnc2c1c(-c1ccccc1)cn2-c1ccc(Br)cc1	1%	-6%	·	-3%
O=C(Nc1ccccc1C(=O)N/N=C/c1ccc(F)cc1)c1ccccc1Br	?	?	-33*	-5%
COc1ccc(N=C2NN=C(c3ccc4c(c3)OCCO4)CS2)cc1	?	?	2	7.1µM*
Cc1nn(C(C)(C)C)c(NC(=O)c2ccccc2)c1C#N	·	·	-1	·
CC1=CN2C(=N)/C(=C/c3ccc(C)o3)C(=O)N=C2S1	2%	-11%	0	?
Nc1ccc2oc(Cc3ccc(Cl)cc3)nc2c1	?	?	·	22µM*
Cc1nc2ccc(NC(=S)NCCCO)cc2nc1C	?	-24%	-30*	?
Cc1ccc2nc3cc([N+](=O)[O-])cc([N+](=O)[O-])c3cc2c1	?	?	-6	3.2µM*
COc1cc2cc3c4c(cc(OC)c(OC)c4c2cc1OC)CCN3C	?	13µM*[quencher]	-45*	10µM*
CCOc1ccc(NC(=O)CC2C(=O)N(c3ccc(C)cc3)C(=O)N2Cc2ccc(OC)cc2)cc1 (stereo not drawn)	0%	-3%	·	1%
